VACV Venus inh – vaccinia inhibition (Venus reporter). Vaccinia virus Venus reporter expression, fluorescence. Potency, µM (doses to about 36.5 µM), without a hit: at the top dose activity change, negative = inhibition, actives largely listed as inhibitors. hit rate 0.46% among 330,000; calls by dose curve; tested in A549 cells; note: nearly all actives have a fitted effect of over 30% in size
AmpC detergent – blocks E. coli AmpC beta-lactamase in detergent assay | AmpC hydrolysis of nitrocefin, absorbance 480 nm, 0.01% Triton | Potency, µM (top dose mostly 114 µM), without a hit: top-dose activity change, negative = inhibition, usual class: inhibitors | hit rate 0.041% among 370,000 | AID 485294;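 note: 0% = no-compound wells and -100% = no-enzyme wells; nearly all actives have a fitted effect of over 25% in size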
Target sequence (P00811 whole entry, looked up): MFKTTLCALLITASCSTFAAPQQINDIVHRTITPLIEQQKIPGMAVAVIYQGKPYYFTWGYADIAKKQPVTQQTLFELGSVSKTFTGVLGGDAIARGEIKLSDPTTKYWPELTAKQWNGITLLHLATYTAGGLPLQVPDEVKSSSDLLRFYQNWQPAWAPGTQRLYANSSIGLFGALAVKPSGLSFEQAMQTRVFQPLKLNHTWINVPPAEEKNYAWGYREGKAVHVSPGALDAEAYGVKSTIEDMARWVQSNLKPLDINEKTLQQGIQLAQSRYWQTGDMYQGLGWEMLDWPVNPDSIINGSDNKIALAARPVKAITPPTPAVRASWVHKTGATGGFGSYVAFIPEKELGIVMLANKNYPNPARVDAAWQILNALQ
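AmpC (5.3 nM in the dispensed reagent) in 20 mM phosphate pH 7.0 with 0.01% (detergent screen) or 0.0001% Triton X-100 was preincubated with compounds for 15 min at room temperature. Nitrocefin was then added from an 800 uM solution, and hydrolysis was followed at 480 nm.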
AmpC no deterg – blocks E. coli AmpC beta-lactamase in detergent-free assay; hit rate 0.52% among 330,000; AmpC nitrocefin hydrolysis, absorbance 480 nm, 0.0001% Triton; Potency, µM (series often up to 57.1 µM), for inactives: top-dose activity change, negative = inhibition, usual class: inhibitors; P00811;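 note: plate controls were no compound for no effect and no enzyme for full effect; nearly all actives have a fitted effect of over 20% in size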
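AmpC (5.3 nM in the dispensed reagent) in 20 mM phosphate pH 7.0 with 0.01% (detergent screen) or 0.0001% Triton X-100 was preincubated with compounds for 15 min at room temperature. Nitrocefin was then added from an 800 uM solution, and hydrolysis was followed at 480 nm.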
VACV mCherry inh – inhibitors of vaccinia virus infection (mCherry reporter signal); Vaccinia virus mCherry reporter infection, fluorescence; Potency, µM (top dose mostly 36.5 µM), for the others: top-dose activity change, negative = inhibition, actives largely listed as inhibitors; hit rate 0.63% among 310,000; calls by dose curve; tested in A549 cells; note: nearly all actives have a fitted effect of over 35% in size
The depositor's hits bear a star; i = inactive; u = inconclusive; x = no result shown; [ ] = another dose, or the depositor's remark. Most compounds without a hit are left out; they make up all but 1.1% or so of the library. Unless noted, calls come from the whole dose curve; as a rule, active = well fitted curve in the direction sought with a large enough effect; inconclusive = small, poorly fitted or top-dose-only effect, or another doubt; inactive = no such curve, though single readings can be large; an effect the other way counts as inactive or inconclusive. Unless noted, % is set by controls: 0 for no effect and ±100 for the full control effect; potency is the fitted concentration of half-maximal effect.

SMILES	VACV Venus inh	AmpC detergent	AmpC no deterg	VACV mCherry inh
CN(C)c1ccc(/C=C/c2ccc3ccccc3n2)cc1	-5%	8%	-14%	12%
CN(Cc1cnc2ccccn12)C(=O)c1cc(NC(=O)c2ccccc2)cc2ncn(C3CCCC3)c12	-15%	x	x	-13%
CC(C)c1ccc(NC(=O)c2cc3sc(Cl)cc3n2C)cc1	-14%	1%	x	-19%
Cc1cc(C)n(-c2nc3ccccc3c(=O)n2OCc2ccc(Cl)cc2)n1	x	-1%	14%	x
COc1cccc(/C=N/NC(=O)c2ccc([N+](=O)[O-])cc2Cl)c1O	u	-14%	-36%	11µM*
O=C(N/N=C/c1cccs1)c1c[nH]c2ccccc12	-21%	u	-33%	i
O=C1Nc2ccccc2Oc2cc(Oc3ccccc3)ccc21	-9%	-2%	10µM*	-13%
CC(=O)NC(Cc1ccc([N+](=O)[O-])cc1)C(=O)NCC(N)C(=O)c1ccccc1 (stereo unspecified)	-19%	x	x	i
CC(C)Cc1cc(C(=O)N2CCN(c3ccc(F)cc3)CC2)no1	-11%	3%	0.32µM*	i
CN(C)c1ccc(N=Cc2ccncc2)cc1	7%	x	x	24%
COc1cccc(/C=N/NC(=O)c2ccc(-c3ccccc3)cc2)c1O	u	u	-47%	4.5µM*
Cc1cc2c(C)ccc(C)c2nc1SCC(=O)c1cccs1	x	u	0.18µM*	x
COc1cc(N)c(N)cc1OC	-10%	x	x	i
COc1cc(=O)n2c(c1C(=O)NC(C)c1ccco1)CCN(Cc1ccccc1C(F)(F)F)CC2 (stereo unspecified)	-7%	x	x	-13%
CCc1ccc2oc(-c3ccc(C)c(NC(=O)COc4ccccc4Cl)c3)nc2c1	-11%	x	x	-11%
CS(=O)(=O)N(CC(=O)Nc1ccc2c(c1)OCO2)Cc1ccc(Cl)cc1	-23%	1%	0.28µM*	x
Cc1cc(NC(=O)COC(=O)c2cc([N+](=O)[O-])ccc2N2CCOCC2)ccc1Br	-30%	u	32µM*	u
CCOc1ccc(C(=O)N2CCc3ccccc32)cc1	x	7%	-13%	x
O=C(N[C@@H](Cc1ccccc1)C(=O)CCl)OCc1ccccc1	10µM*	-14%	-19%	10µM*
O=C(CSc1nnc(C2COc3ccccc3O2)o1)NC1CCCCC1 (stereo unspecified)	-6%	-5%	40µM*	1%
CC1(C)CN=c2s/c(=C\c3ccc(Cl)cc3)c(=O)n2C1	u	3%	28%	10µM*
O=C(Nc1ccc[n+](CC(=O)c2cccc3ccccc23)c1)c1ccccc1	u	3%	36%	16µM*
CCCCCCC#Cc1cncc(C(=O)NNC(=O)Nc2cc(Cl)cc(Cl)c2)c1	-26%	5%	16µM*	u
CCOC(=O)c1sc2nc(CSc3ccccc3)nc(N3CCC(C(N)=O)CC3)c2c1C	10µM*	1%	121%	11µM*
Cc1oc(-c2ccccc2NC(=O)C2CCCO2)nc1CNC(=O)c1cc(F)c(F)cc1F (stereo unspecified)	-4%	x	x	-13%
SMILES	VACV Venus inh	AmpC detergent	AmpC no deterg	VACV mCherry inh
CC(=O)c1ccc(NC(=O)Nc2ccc(S(=O)(=O)N3CCCC3)cc2)cc1	-30%	-6%	14µM*	-19%
O=C(NC1c2ccccc2-c2ccccc21)N1CCOCC1	10µM*	1%	-11%	11µM*
O=C(CNC(=O)c1sc2ccccc2c1Cl)NCc1cccc(C(F)(F)F)c1	16µM*	-13%	-35%	-26%
N/C(COc1cccc(Cl)c1)=N\O	-8%	-10%	-16%	-3%
Cc1cc(NS(=O)(=O)c2ccc(NC(=O)c3ccccc3C)cc2)no1	3%	-9%	-6%	5%
CC(C)(C)c1ccc(C(=O)NCCCN2CCN(CCCNC(=O)c3ccc(C(C)(C)C)cc3)CC2)cc1	11µM*	-8%	312%	u
Cc1ccc(NC(=O)Cn2c(O)c(N=NC(N)=S)c3ccccc32)cc1	0.28µM*	-3%	-39%	u
Cc1cccnc1C(NC(=O)C1CCN(Cc2cn(C)c3ccccc23)CC1)c1ccc(Cl)cc1 (stereo unspecified)	11µM*	x	x	14µM*
Cc1cccc(/C=N\NC(=O)c2ccc(Cl)cc2)c1O	u	-7%	-31%	2.5µM*
O=C(CSc1nc2c([nH]c3ccccc32)c(=O)n1-c1ccc(F)cc1)NCc1ccco1	-9%	7%	22µM*	-4%
Cc1cccc(NC(=O)C2C(c3ccccc3)C2(Cl)Cl)c1 (stereo unspecified)	x	-2%	-52%	x
C#CCOCCOCCOCCNc1nc(N2CCN(C(=O)CCCCCCCCCCNC(=O)[C@H](CCCN=C(N)N)n3cc(C[C@@H](C)CC)nn3)CC2)nc(N2CCN(C(=O)CCCCCCCCCCNC(=O)[C@@H]([C@H](C)CC)n3cc(CCCCCN)nn3)CC2)n1	x	-12%	189%	x
O=C(COc1ccccc1C(=O)Nc1ccccc1)NCCCCc1ccccc1	-13%	x	x	-1%
CC1(C)CC(=O)C(C2C3=C(CC(C)(C)CC3=O)Oc3ccccc32)C(=O)C1 (stereo unspecified)	-22%	-2%	-15%	u
Cc1ccccc1OCC(=O)N/N=C/c1cccc2cccnc12	u	1%	-22%	-25%
COc1cccc(/C=C/c2ccnc3ccccc23)c1OC	-11%	x	x	-20%
COC(=O)C1CCCCN1Cc1ccc2c(c1)CN(Cc1cnn(-c3ccccc3)c1)CCO2 (stereo unspecified)	-6%	x	x	-7%
COc1cccc(NC(=O)Nc2ccc3c(c2)N(C)C(=O)CS3)c1	x	-7%	3.2µM*	x
Nc1ccc(C23CC4CC(CC(CO)(C4)C2)C3)cc1	x	-13%	11%	x
CC1CCC2(CC1)NC(=O)N(NC(=O)c1cccs1)C2=O (stereo unspecified)	x	u	-20%	x
COc1ccc(N2C(=O)[C@@H]3C[C@H]2CN3Cc2ccc3nccnc3c2)cc1Cl	-10%	x	x	-17%
C[C@@H]1O[C@@H](O[C@@H]2C=C3CC[C@@H]4C(CC[C@]5(C)[C@@H](c6ccc(=O)oc6)CC[C@]45O)[C@@]3(C)CC2)[C@H](O)[C@H](O)[C@H]1O (stereo partly specified)	u	3%	94%	32µM*
COc1ncnc2c1ncn2CCCNCC(c1ccccc1)c1ccccc1	-13%	x	x	-13%
Nc1c(N(CCC2=CCCCC2)C(=O)CCCOc2ccccc2)c(=O)[nH]c(=O)n1Cc1ccccc1	u	u	14µM*	-5%
COc1ccc(OC)c2[nH]c(=O)c(CCNC(=O)C(C)C)cc12	-4%	u	10µM*	i
SMILES	VACV Venus inh	AmpC detergent	AmpC no deterg	VACV mCherry inh
O=C(NCC1Cc2cccc(-c3cncnc3)c2O1)C1CC1 (stereo unspecified)	0%	x	x	-3%
O=S(=O)(Nc1nc2ccccc2s1)c1ccc(Br)s1	-7%	u	32µM*	i
CCCc1cc2c(=O)c(-c3ccc4c(c3)OCCO4)c(C)oc2cc1OS(C)(=O)=O	u	0%	22%	u
NC(=O)c1ccc(NC(=O)C#Cc2ccccc2)cc1	-29%	3%	-15%	7.1µM*
N#C/C(=C\c1cccc2ccccc12)c1nn(-c2ccccc2)c(N)c1C#N	-16%	x	x	-24%
COc1ccc(C(CCNC(C)c2ccccc2)c2ccc(F)cc2)cc1 (stereo unspecified)	u	u	5%	11µM*
O=C(CSc1nnc(C2COc3ccccc3O2)o1)N1CCCCC1 (stereo unspecified)	x	-14%	0%	x
CCOc1ccc(NC(=O)C(=O)NCCCn2ccnc2)cc1	-12%	-5%	0.16µM*	i
COCC1CCCN(Cc2ccc3c(c2)CN(C(=O)c2cnn(C(C)C)c2)CCO3)C1 (stereo unspecified)	3%	x	x	-10%

Assay outcomes: PubChem BioAssay, National Center for Advancing Translational Sciences (NCATS)
